Laboratory results as given in PubChem BioAssay AID1159580 (chemical genetic matrix, 2015).
The campaign covered roughly 5,500 compounds. About 2,000 (36%) were called active. Not shown: some 18% with an inconclusive outcome. No stated cut-off is given here; in the data, active means normalized growth mostly below about 0.91 (no sharp cut-off); inconclusive means no clear call, values can overlap the other calls; inactive means mostly above about 0.92. The list shows a part of the results.

Test: chemical genetic growth profiling, strain panel (AID 1159580);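 further: tested at 20 µM; growth read once vehicle control cultures reached saturation at 30 °C; 1 = growth at the plate median or of vehicle wells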
Settings: growth OD

Measured: normalized growth

CC(N)Cc1ccc(O)cc1 (stereo unspecified)
inactive: S. cerevisiae deletion strains, locus YAL013W, strain DEP1, stronger effect = lower value 1.01 | S. cerevisiae deletion strains, locus YBR021W, strain FUR4, stronger effect = lower value 1.04 | S. cerevisiae deletion strains, locus YBR229C, strain ROT2, stronger effect = lower value 1.01 | S. cerevisiae deletion strains, locus YCL029C, strain bik1, stronger effect = lower value 1.02 | S. cerevisiae deletion strains, locus YDL035C, strain GPR1, stronger effect = lower value 1.02 | S. cerevisiae deletion strains, locus YDL074C, strain BRE1, stronger effect = lower value 1 | S. cerevisiae deletion strains, locus YDL101C, strain DUN1, stronger effect = lower value 1.02 | S. cerevisiae deletion strains, locus YDL134C, strain PPH21, stronger effect = lower value 1.01 | S. cerevisiae deletion strains, locus YDL185W, strain tfp1, stronger effect = lower value 1.01 | S. cerevisiae deletion strains, locus YDL192W, strain arf1, stronger effect = lower value 1.03 | S. cerevisiae deletion strains, locus YDR101C, strain arx1, stronger effect = lower value 1.01 | S. cerevisiae deletion strains, locus YDR150W, strain NUM1, stronger effect = lower value 1.01 | S. cerevisiae deletion strains, locus YDR162C, strain NBP2, stronger effect = lower value 1 | S. cerevisiae deletion strains, locus YDR318W, strain mcm21, stronger effect = lower value 1.03 | S. cerevisiae deletion strains, locus YDR388W, stronger effect = lower value 1.02 | S. cerevisiae deletion strains, locus YDR502C, strain sam2, stronger effect = lower value 1.01 | S. cerevisiae deletion strains, locus YEL061C, strain CIN8, stronger effect = lower value 1.02 | S. cerevisiae deletion strains, locus YER110C, stronger effect = lower value 1.02 | S. cerevisiae deletion strains, locus YER155C, strain BEM2, stronger effect = lower value 1 | S. cerevisiae deletion strains, locus YER167W, strain BCK2, stronger effect = lower value 1.03 | S. cerevisiae deletion strains, locus YGL078C, strain dbp3, stronger effect = lower value 1.02 | S. cerevisiae deletion strains, locus YGL086W, strain mad1, stronger effect = lower value 1.02 | S. cerevisiae deletion strains, locus YGL248W, strain PDE1, stronger effect = lower value 1.02 | S. cerevisiae deletion strains, locus YGR078C, strain PAC10, stronger effect = lower value 1.01 | S. cerevisiae deletion strains, locus YGR135W, strain pre9, stronger effect = lower value 1 | S. cerevisiae deletion strains, locus YGR229C, strain SMI1, stronger effect = lower value 1.01 | S. cerevisiae deletion strains, locus YGR252W, strain gcn5, stronger effect = lower value 1.04 | S. cerevisiae deletion strains, locus YHR030C, strain SLT2, stronger effect = lower value 1.01 | S. cerevisiae deletion strains, locus YHR079C, strain IRE1 (second series), stronger effect = lower value 1.03 | S. cerevisiae deletion strains, locus YHR094C, strain hxt1, stronger effect = lower value 1.01 | S. cerevisiae deletion strains, locus YHR129C, strain ARP1, stronger effect = lower value 1.03 | S. cerevisiae deletion strains, locus YHR200W, strain rpn10, stronger effect = lower value 1.01 | S. cerevisiae deletion strains, locus YIL066C, strain RNR3, stronger effect = lower value 1.01 | S. cerevisiae deletion strains, locus YIL073C, strain SPO22, stronger effect = lower value 1.07 | S. cerevisiae deletion strains, locus YIL125W, strain kgd1, stronger effect = lower value 1.02 | S. cerevisiae deletion strains, locus YIR030C, strain dcg1, stronger effect = lower value 1.02 | S. cerevisiae deletion strains, locus YJL095W, strain BCK1, stronger effect = lower value 1.02 | S. cerevisiae deletion strains, locus YJL134W, strain LCB3, stronger effect = lower value 1.01 | S. cerevisiae deletion strains, locus YJL168C, strain set2, stronger effect = lower value 1.01 | S. cerevisiae deletion strains, locus YJL187C, strain SWE1 (second series), stronger effect = lower value 1.02 | S. cerevisiae deletion strains, locus YJR043C, strain POL32, stronger effect = lower value 1.06 | S. cerevisiae deletion strains, locus YJR075W, strain HOC1, stronger effect = lower value 1.02 | S. cerevisiae deletion strains, locus YKL009W, strain mrt4, stronger effect = lower value 1.04 | S. cerevisiae deletion strains, locus YKL068W, stronger effect = lower value 1.01 | S. cerevisiae deletion strains, locus YKL085W, strain MDH1 (second series), stronger effect = lower value 1.02 | S. cerevisiae deletion strains, locus YKL085W, strain MDH1, stronger effect = lower value 1.02 | S. cerevisiae deletion strains, locus YKL190W, strain CNB1, stronger effect = lower value 1.01 | S. cerevisiae deletion strains, locus YKR001C, strain vps1, stronger effect = lower value 1.04 | S. cerevisiae deletion strains, locus YLR039C, strain RIC1, stronger effect = lower value 1.05 | S. cerevisiae deletion strains, locus YLR058C, strain SHM2, stronger effect = lower value 1.02 | S. cerevisiae deletion strains, locus YLR102C, strain apc9, stronger effect = lower value 1.02 | S. cerevisiae deletion strains, locus YLR262C, strain YPT6, stronger effect = lower value 1.01 | S. cerevisiae deletion strains, locus YLR268W, strain sec22, stronger effect = lower value 1.01 | S. cerevisiae deletion strains, locus YLR330W, strain CHS5, stronger effect = lower value 1.01 | S. cerevisiae deletion strains, locus YLR342W, strain FKS1 (second series), stronger effect = lower value 1.08 | S. cerevisiae deletion strains, locus YLR371W, strain rom2, stronger effect = lower value 1.02 | S. cerevisiae deletion strains, locus YLR418C, strain cdc73, stronger effect = lower value 0.995 | S. cerevisiae deletion strains, locus YML016C, strain PPZ1, stronger effect = lower value 1.02 | S. cerevisiae deletion strains, locus YML032C, strain rad52, stronger effect = lower value 1.04 | S. cerevisiae deletion strains, locus YML124C, strain tub3, stronger effect = lower value 1.01 | S. cerevisiae deletion strains, locus YMR078C, strain ctf18, stronger effect = lower value 1.03 | S. cerevisiae deletion strains, locus YMR223W, strain ubp8, stronger effect = lower value 1.03 | S. cerevisiae deletion strains, locus YMR263W, strain SAP30, stronger effect = lower value 1.01 | S. cerevisiae deletion strains, locus YMR307W, strain GAS1, stronger effect = lower value 1.08 | S. cerevisiae deletion strains, locus YNL067W, strain RPL9B, stronger effect = lower value 1.01 | S. cerevisiae deletion strains, locus YNL128W, strain TEP1, stronger effect = lower value 0.99 | S. cerevisiae deletion strains, locus YNL153C, strain GIM3, stronger effect = lower value 1.01 | S. cerevisiae deletion strains, locus YNL233W, strain BNI4, stronger effect = lower value 1.02 | S. cerevisiae deletion strains, locus YNL250W, strain rad50, stronger effect = lower value 1.01 | S. cerevisiae deletion strains, locus YNL271C, strain bni1, stronger effect = lower value 1.02 | S. cerevisiae deletion strains, locus YNL298W, strain CLA4, stronger effect = lower value 1.03 | S. cerevisiae deletion strains, locus YNL307C, strain MCK1, stronger effect = lower value 1.03 | S. cerevisiae deletion strains, locus YNL322C, strain KRE1, stronger effect = lower value 1.01 | S. cerevisiae deletion strains, locus YNR052C, strain pop2, stronger effect = lower value 1.01 | S. cerevisiae deletion strains, locus YOL006C, strain TOP1, stronger effect = lower value 1.07 | S. cerevisiae deletion strains, locus YOL012C, strain htz1 1.46 | S. cerevisiae deletion strains, locus YOL147C, strain pex11, stronger effect = lower value 1.02 | S. cerevisiae deletion strains, locus YOR061W, strain CKA2, stronger effect = lower value 1.01 | S. cerevisiae deletion strains, locus YOR069W, strain VPS5, stronger effect = lower value 1.02 | S. cerevisiae deletion strains, locus YOR136W, strain idh2, stronger effect = lower value 1.01 | S. cerevisiae deletion strains, locus YOR144C, strain elg1, stronger effect = lower value 1.01 | S. cerevisiae deletion strains, locus YOR184W, strain ser1, stronger effect = lower value 1.04 | S. cerevisiae deletion strains, locus YOR316C, strain cot1, stronger effect = lower value 1.02 | S. cerevisiae deletion strains, locus YPL055C, strain LGE1, stronger effect = lower value 0.982 | S. cerevisiae deletion strains, locus YPL241C, strain CIN2, stronger effect = lower value 1.01 | S. cerevisiae deletion strains, locus YPR119W, strain clb2, stronger effect = lower value 1.01 | S. cerevisiae deletion strains, locus YPR141C, strain kar3, stronger effect = lower value 1.02 | S. cerevisiae deletion strains, locus YPR163C, strain tif3, stronger effect = lower value 1.02 | S. cerevisiae deletion strains, locus YPR167C, strain met16, stronger effect = lower value 1.02 | S. cerevisiae deletion strains, strain wtn01, stronger effect = lower value 1.01 | S. cerevisiae strains, strain wild type, stronger effect = lower value 1.01
